# WRN helicase inh – qHTS for Inhibitors of WRN Helicase; WRN helicase unwinding, fluorescent forked duplex, kinetic; Potency, µM (highest dose often 114 µM), for the others: at the top dose activity change, negative = inhibition, hits mostly inhibitors; 360,000 tested, 0.46% active; AID 651768, 2012; further: on the % scale 0 is the no-effect control and ±100 the full control effect; nearly all actives have a fitted effect of over 55% in size
#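 Kinetic fluorescence helicase assay: unwinding of a quenched forked DNA duplex (100 nM final) with 2 mM ATP final raises red fluorescence (525/598 nm). Compounds sat 15 min at room temperature with 20 nM WRN beforehand.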
# Pol kappa inh-1 – qHTS for Inhibitors of Polymerase Kappa; purified Pol kappa, fluorescent DNA synthesis assay, 10 min; Potency, µM (top dose mostly 107 µM), inactives show at the top dose activity, negative = inhibition, usual class: inhibitors; 400,000 tested, 0.53% active; further: on the % scale 0 is the no-effect control and ±100 the full control effect
#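 Enzyme at 10 nM met test compounds for 15 min at room temperature. Substrate addition (50 nM final) began the reaction, which was monitored by fluorescence at 0 and 10 min.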
# Pol eta inh-1 – qHTS for Inhibitors of Polymerase Eta; DNA polymerase eta (Homo sapiens), Q9Y253; recombinant Pol eta, fluorescent DNA replication assay; Potency, µM (highest dose often 114 µM), inactives show top-dose activity change, negative = inhibition, hits mostly inhibitors; 390,000 tested, 1.2% active; AID 588591, 2011; further: on the % scale 0 is the no-effect control and ±100 the full control effect
# Target sequence (Q9Y253 whole entry, looked up): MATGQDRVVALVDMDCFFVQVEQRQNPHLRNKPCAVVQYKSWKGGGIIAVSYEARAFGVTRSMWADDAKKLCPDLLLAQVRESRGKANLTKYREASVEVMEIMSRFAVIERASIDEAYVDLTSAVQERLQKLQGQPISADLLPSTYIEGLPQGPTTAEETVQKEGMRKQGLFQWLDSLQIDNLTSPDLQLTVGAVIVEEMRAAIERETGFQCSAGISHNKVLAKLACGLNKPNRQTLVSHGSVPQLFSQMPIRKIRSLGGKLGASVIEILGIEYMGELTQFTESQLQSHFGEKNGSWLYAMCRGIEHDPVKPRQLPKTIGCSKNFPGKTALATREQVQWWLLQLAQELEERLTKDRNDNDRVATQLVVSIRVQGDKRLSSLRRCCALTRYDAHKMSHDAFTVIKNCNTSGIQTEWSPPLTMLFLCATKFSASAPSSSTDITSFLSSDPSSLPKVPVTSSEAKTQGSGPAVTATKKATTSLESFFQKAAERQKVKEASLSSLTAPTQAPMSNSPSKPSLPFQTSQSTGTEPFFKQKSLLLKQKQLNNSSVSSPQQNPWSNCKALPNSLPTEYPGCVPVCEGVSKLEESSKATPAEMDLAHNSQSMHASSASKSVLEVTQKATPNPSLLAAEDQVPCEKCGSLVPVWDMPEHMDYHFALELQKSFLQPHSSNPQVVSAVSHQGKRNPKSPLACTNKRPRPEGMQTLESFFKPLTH
#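 Fluorescent replication assay: 50 nM final substrate added after a 15 min room-temperature compound preincubation with 10 nM enzyme. Signal taken at 0 min and again at 10 min.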
# POLI inh – qHTS for Inhibitors of Polymerase Iota | DNA polymerase iota (Homo sapiens), Q9UNA4 | 390,000 tested, 1% active | AID 588590, 2011 | Potency, µM (doses to about 115 µM), for inactives: at the highest dose activity, negative = inhibition, hits mostly inhibitors | Pol iota fluorescent replication assay, 10 min
#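 Pol iota at 10 nM preincubated 15 min with compounds at room temperature; reaction started with fluorescent substrate, 50 nM final. Fluorescence read kinetically at 0 and 10 min; buffer-only wells as negative control.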
# POLB inh – qHTS Assay for Inhibitors of DNA Polymerase Beta; P06746; Pol beta primer extension/strand displacement, fluorescence kinetic; Potency, µM (doses to about 114 µM), inactives show at the top dose activity change, negative = inhibition, hits mostly inhibitors; 340,000 tested, 1.3% active; further: on the % scale 0 is the no-effect control and ±100 the full control effect
#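 Homogeneous kinetic assay of primer extension and strand displacement by 10 nM Pol beta, preincubated 15 min at room temperature with compound before 50 nM substrate (final) was added. Read at 0 and 10 min; four-parameter Hill fit.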
# FEN1 inh – qHTS Assay for the Inhibitors of Human Flap endonuclease 1 (FEN1). P39748. Recombinant FEN1 flap cleavage, fluorescence, 15 min. Potency, µM (doses to about 114 µM), for inactives: at the top dose activity change, negative = inhibition, actives largely listed as inhibitors. 390,000 tested, 0.35% active. AID 588795, 2011; further: on the % scale 0 is the no-effect control and ±100 the full control effect; nearly all actives have a fitted effect of over 65% in size
#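 FEN1 at 10 nM preincubated with compounds 15 min at room temperature, then flap DNA substrate added at 50 nM final. Signal read at 0 and 15 min; concentration-response fitted with four-parameter Hill equation.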
# Pol iota confirm – qHTS for Inhibitors of Polymerase Iota: Confirmatory Assay for Cherry-picked Compounds | shares compounds with Pol kappa inh-1 | Potency, µM, hits mostly inhibitors | 1,500 tested, 77% active | Pol iota primer extension, TAMRA/BHQ fluorescence
# Pol kappa inh-2 – qHTS for Inhibitors of Polymerase Kappa: Confirmatory Assay for Cherry-picked Compounds. AID 720501, 2013. 920 tested, 76% active. Potency, µM, hits mostly inhibitors. purified Pol-kappa, fluorescent strand-displacement substrate. shares compounds with Pol eta inh-1
# Pol eta inh-2 – qHTS for Inhibitors of Polymerase Eta: Confirmatory Assay for Cherry-picked Compounds; shares compounds with Pol eta inh-1; AID 720502, 2013; 2,600 tested, 64% active; Potency, µM, most hits filed as inhibitors; Pol eta primer extension, TAMRA/BHQ fluorescence, 10 min
# Numbers without * were called inactive; ? = inconclusive; · = no result shown; [ ] = remark or other dose. Hits are enriched below; roughly 2.4% of the tested compounds scored in any of these assays. The call rests on the fitted dose curve; in most records, active means well fitted curve in the direction sought with a large enough effect; inconclusive means small, poorly fitted or top-dose-only effect, or another doubt; inactive means no such curve, though single readings can be large; an effect the other way counts as inactive or inconclusive. Potency means the concentration at half of the fitted maximal effect.
SMILES,WRN helicase inh,Pol kappa inh-1,Pol eta inh-1,POLI inh,POLB inh,FEN1 inh,Pol iota confirm,Pol eta inh-2,others
O=C(O)CCN1C(=O)/C(=C/c2cn(-c3ccccc3)nc2-c2cccs2)SC1=S,-22%[11.6 µM],89µM*,35µM*,32µM*,-16%,?,19*,43*,
CC(C)(C)OC(=O)N1CCCC1C(=O)NC1COC2CC(n3ccc(=O)[nH]c3=O)OC12 (centres undefined),·,17%,·,23%,·,-2%,·,·,
CC1CCCCC1NC(=O)COC(=O)c1ccc(S(=O)(=O)NCc2ccco2)cc1 (centres undefined),-16%,?,?,?,?,-7%,·,·,
COc1cccc(-c2ccc3nnc(SCC(=O)Nc4ccc(NC(C)=O)cc4)n3n2)c1,?,-11%,?,?,·,-27%,?,?,
O=C(O)c1ccccc1/C=N/NC(=O)c1cc(-c2ccco2)nc2ccccc12,?,35µM*,3.2µM*,?,8.9µM*,?,17*,7.6*,
O=C(Nc1ccc(-c2nc3ccc(NC(=O)c4cccs4)cc3[nH]2)cc1)c1cccs1,-23%[57.1 µM],?,?,20µM*,10µM*,?,38*,67*,
Cc1cn(C)c(CC(=O)Nc2cccc(Cl)c2C)c1C(=O)O,·,4%[60.1 µM],-7%,-2%,0%,-1%,·,·,
CCOc1cc(/C=N/N=C2/NC(=O)C(CC(=O)O)S2)ccc1OCc1ccc(Cl)cc1Cl (centres undefined),?,?,32µM*,?,22µM*,?,75*,76*,Pol kappa inh-2=75*
Cc1cc(C)c2sc(N(Cc3cccnc3)C(=O)CCS(=O)(=O)c3ccccc3)nc2c1,·,-10%[60.1 µM],-8%,18%,20%,-6%,·,·,
Cc1ccc(CCNC(=O)c2cc3c(s2)-c2ccccc2OC3)cc1,·,?,?,79µM*,14µM*,?,47*,?,
CN(C)c1ccc(/C=C2\SC(=S)N(Nc3ncc(C(F)(F)F)cc3Cl)C2=O)cc1,50µM*,18µM*,45µM*,11µM*,-1%,?,21*,19*,
O=[N+]([O-])c1ccccc1NC(=S)N/N=C/c1ccc(O)c(O)c1,11µM*,20µM*,3.5µM*,8.9µM*,3.5µM*,-27%,47*,21*,
Cc1cccc(NC(=O)CCc2nc3sc4c(c3c(=O)[nH]2)CCCC4)c1,-2%,0%,?,17%,·,0%,·,·,
O=C(O)CCCCCN1C(=O)/C(=C/c2cn(-c3ccccc3)nc2-c2cccs2)SC1=S,?,?,?,?,·,-9%,34*,·,Pol kappa inh-2=?
O=C(NCCN1CCN(C(=O)NC2CCCCC2)CC1)NC1CCCCC1,7%,0%,1%,-1%,-1%,5%,·,·,
O=C(Nc1ccc(S(=O)(=O)Nc2nccs2)cc1)/C(=C/c1ccccc1Cl)NC(=O)c1ccccc1,-26%[57.1 µM],-25%,?,-13%,-1%,?,·,?,
N#C/C(=C/c1cccn1-c1cccc(C(=O)O)c1)c1ccc(Cl)cc1,-10%[11.6 µM],?,50µM*,20µM*,8.9µM*,7%,75*,?,Pol kappa inh-2=75*
C/C=C/C=C\C(=O)Nc1cccc(C2=NOC3(C2)C[C@@H](C(N)=O)N(C(=O)/C(C)=C/C)C3)c1 (some centres undefined),?,50µM*,18µM*,16µM*,-1%,-4%,11*,17*,
COCCN(C(=O)c1cc2c(s1)CCC2)c1c(N)n(CC(C)C)c(=O)[nH]c1=O,45µM*,45µM*,8.9µM*,20µM*,·,-2%,21*,48*,Pol kappa inh-2=19*
Cc1ccc(NC(=O)CN2C(=O)C(C)(C)c3ccccc32)cc1,·,-6%[60.1 µM],-6%,33%,11%,-3%,·,·,
Cc1ccc(-n2nc(C(=O)N3CCN(c4cccc(C(F)(F)F)c4)CC3)c3c4ccccc4n(C)c3c2=O)cc1,·,-1%,·,-11%,12%,21%,·,·,
CC(C)(C)C1CCc2c(sc3nc(-c4cc5cc(Br)ccc5oc4=O)[nH]c(=O)c23)C1 (centres undefined),·,1%,-4%,-25%,3%,-1%,·,·,
CC(C)(C)n1ncc2c(=O)n(Cc3cccc(-c4ccccc4)c3)cnc21,·,3%,·,20%,·,6%,·,·,
COc1cccc(N=c2oc3ccc(OC)cc3cc2-c2nc3ccccc3[nH]2)c1,?,-36%,45µM*,?,?,?,34*,76*,
CCOc1ccc(NC(=O)c2ccc3c(SCC(=O)O)c4c(nc3c2)CCCC4)cc1,-11%,8%,?,41%,-2%,-6%,·,·,
SMILES,WRN helicase inh,Pol kappa inh-1,Pol eta inh-1,POLI inh,POLB inh,FEN1 inh,Pol iota confirm,Pol eta inh-2,others
CCOC(=O)C1=C(COC(=O)/C=C/c2ccco2)NC(=O)NC1C (centres undefined),?,50µM*,11µM*,14µM*,·,4%,19*,27*,
C/C=C\C=C/C(=O)Nc1cccc(C2=NOC3(C2)C[C@H](C(N)=O)N(C(=O)CC)C3)c1 (some centres undefined),-19%,-4%,?,?,-2%,2%,·,·,
CCc1nnc(NC(=O)CSc2nnc(C3CC3)n2C)s1,-26%,3%,-15%,13%,-2%,3%,·,·,
Cc1[nH][nH]c(=O)c1C(c1ccc(-c2ccc(C(=O)O)cc2)o1)c1c(C)[nH][nH]c1=O,?,-34%,?,4.5µM*,25µM*,-21%,60*,?,
Cc1ccc(C)c(CS(=O)(=O)c2cn(CC(=O)N(C(C)C)C(C)C)c3ccccc23)c1,·,-11%,-20%,-1%,4%,-2%,·,·,
Cc1cc2nnc(SCc3ccc(F)cc3)n2c2ccccc12,·,-21%,-16%,1%,-2%,-20%,·,·,
Cc1ccc(NC(=O)c2ccc3nc[nH]c3c2)cc1C,-7%,-10%,-3%,81%,7%,7%,·,·,
O=C(Nc1ccccc1F)c1cc(-c2ccco2)nc2ccccc12,?,-31%,79µM*,?,·,1%,?,85*,

# Assay outcomes (PubChem)
